From PubChem BioAssay
ATXN2 expr inh: reduces ATXN2 reporter expression in HEK-293 cells; HEK-293 ATXN2-luciferase reporter, luminescence, 24 h; Potency, µM (doses to about 57 µM), actives largely listed as inhibitors; 0.72% of 360,000 active; AID 1745845; further: nearly all actives have a fitted effect of over 55% in size
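qHTS (up to 57 uM final) was run with 24 h compound exposure of reporter cells at 37 °C. Each well was multiplexed: SteadyGlo luminescence measured ATXN2-luciferase expression after a fluorogenic Gly-Phe-AFC viability readout (25 uM final).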
TGFb inhibitor: TGF-b pathway inhibition. HepG2 CAGA-GFP TGF-b/SMAD3 reporter, GFP fluorescence, 18 h; TGF-beta stimulated, 500 pg/mL final. Potency, µM (top dose mostly 46.1 µM), usual class: inhibitors. 1.2% of 410,000 active; further: nearly all actives have a fitted effect of over 65% in size
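Read-out: total well GFP (ex488/em500-530) summed from mean per-cell fluorescence. Cells: HEPG2 CAGA-GFP, 1% FBS DMEM, 18 h at 37 degrees C with 500 pg/mL final TGF-beta. Unstimulated wells served as the full-inhibition control; stimulated DMSO wells = 0%.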
Nrf2 block: Nrf2 pathway inhibition; A549 ARE-Fluc reporter, luciferase luminescence, 18-24 h; Potency, µM (titrated, usually from 46 µM), most hits filed as inhibitors; 2.1% of 360,000 active; further: nearly all actives have a fitted effect of over 60% in size
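In this cell-based qHTS, ARE-driven firefly luciferase in A549 cells reports Nrf2 activity; the luminescent signal after BugLite lysis is the measured value, with a prior CellTiter-Fluor read for cell health.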
A549 viability: counter-screen for Nrf2 inhibitors: cytotoxicity in A549 cells. A549 ARE-Fluc cells, CellTiter-Fluor viability, 18-24 h. Potency, µM (titrated, usually from 46 µM), hits mostly inhibitors. 0.16% of 390,000 active. AID 504648
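A549 ARE-Fluc cells in 5% FBS OPTI-MEM, 5000 cells/well, rested 2 h then exposed to compounds in concentration-response for 18-24 h at 37 °C. Viability by CellTiter-Fluor fluorescence (Ex 405/Em 525) after 30 min; luciferase luminescence (BugLite, 15 min, RT) read afterwards.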
HepG2 viability: HepG2 cytotoxicity, counter-screen for TGF-b inhibitors; HepG2 CAGA-GFP viability, ATP luminescence, 18 h; Potency, µM (highest dose often 46.1 µM), actives largely listed as cytotoxic; 0.76% of 410,000 active; AID 588856
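CellTiter-Glo luminescence gave cytotoxicity after 18 hours at 37 degrees C. The cells were HepG2 CAGA-GFP in 1% FBS DMEM, stimulated with 500 pg/mL TGF-beta after compound addition. %Activity was normalised to no-cell wells (complete cell-killing) and DMSO (no toxicity), and curves were fitted and classified.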
ATXN viability: reduces viability in counter-screen for ATXN expression inhibitors. S2 cells (HEK-293 line with an ATXN2-luciferase reporter) viability, CellTiter-Fluor protease fluorescence, 24 h. Potency, µM (titrated, usually from 56.7 µM), actives largely listed as cytotoxic. 0.49% of 400,000 active. AID 651635; further: nearly all actives have a fitted effect of over 40% in size
Hits are given with their value; ! = not confirmed by another sample. An excerpt weighted towards active compounds, which were near 3.8% of everything screened. The call rests on the fitted dose curve; in most records, active means well fitted curve in the direction sought with a large enough effect; inconclusive means small, poorly fitted or top-dose-only effect, or another doubt; inactive means no such curve, though single readings can be large; an effect the other way counts as inactive or inconclusive.

O=C(CCCOc1ccc(Cl)cc1Cl)N/N=C/c1ccccc1O was read as ATXN2 expr inh 25.1µM, TGFb inhibitor inconclusive, Nrf2 block inactive, A549 viability inactive, HepG2 viability inactive and ATXN viability inconclusive.
`CC1=C(/C=C/C(C)=C/C=C/C(C)=C/C(=O)Nc2ccc(O)cc2)C(C)(C)CCC1` gave ATXN2 expr inh 20µM!, TGFb inhibitor inconclusive, Nrf2 block inconclusive, A549 viability inconclusive, HepG2 viability inactive and ATXN viability 28µM.
For CCCCNC(=O)NNC(=O)c1cc(C)on1 the results were ATXN2 expr inh inactive, TGFb inhibitor inactive, Nrf2 block inactive, A549 viability inactive, HepG2 viability inactive and ATXN viability inactive.
Screening COc1ccc(NC(=O)Nc2nc(C(N)CC(C)C)cs2)cc1 (centres undefined) returned ATXN2 expr inh inactive, TGFb inhibitor inconclusive, HepG2 viability inactive and ATXN viability inactive.
Screening CS(=O)(=O)N(CC(O)CON=C1c2ccccc2-c2ccccc21)c1ccc(F)cc1 (centres undefined) returned ATXN2 expr inh inconclusive, TGFb inhibitor 18µM, Nrf2 block 8.2µM, A549 viability inactive, HepG2 viability inactive and ATXN viability inactive.
O=C(Cc1ccc(F)cc1)Nc1ccc(Cl)cn1 was read as ATXN2 expr inh inactive, TGFb inhibitor inactive, Nrf2 block inactive, A549 viability inactive, HepG2 viability inactive and ATXN viability inactive.
CCN(Cc1ccccc1)c1ccc(N=Nc2nn(C)c(C)c2[N+](=O)[O-])cc1 was read as ATXN2 expr inh inactive, TGFb inhibitor inactive, Nrf2 block inactive, A549 viability 16µM, HepG2 viability inactive and ATXN viability inconclusive.
Screening CCC1CCC(C(=O)NC(C(=O)NCCN2CCOCC2)C(C)C)CC1 (centres undefined) returned ATXN2 expr inh inactive, TGFb inhibitor inactive, Nrf2 block inactive, A549 viability inactive, HepG2 viability inactive and ATXN viability inactive.
O=C(/C=C\c1ccccc1OC(=O)c1ccccc1F)c1cc2ccccc2o1 was read as ATXN2 expr inh inactive, TGFb inhibitor 14µM, Nrf2 block inconclusive, A549 viability inconclusive, HepG2 viability inactive and ATXN viability inactive.
For Cn1cc([N+](=O)[O-])c(C(=O)Nc2ccc(C(=O)N3CCCCC3)cc2)n1 the results were ATXN2 expr inh inactive, TGFb inhibitor inconclusive, Nrf2 block inactive, A549 viability inactive, HepG2 viability 8.91µM and ATXN viability inactive.
For Cc1ccc(C(NC(=O)C2CCN(CCOc3ccccc3)CC2)c2ccccn2)cc1 (centres undefined) the results were ATXN2 expr inh inactive, TGFb inhibitor inactive, HepG2 viability inactive and ATXN viability inactive.
Screening COc1ccc2ncnc(NCc3cccs3)c2c1-c1ccc2c(c1)OCO2 returned Nrf2 block inconclusive and A549 viability inactive.
For Cc1cc(N2CCN(C(=O)c3ccco3)CC2)n2nc(-c3cccc(Cl)c3)cc2n1 the results were ATXN2 expr inh 20µM, TGFb inhibitor inconclusive, A549 viability inconclusive and HepG2 viability inactive.
`CCCCCCCCCCCCCCCC[n+]1ccc(CC(O)c2c(C)[nH]c3ccccc23)c2ccccc21` (centres undefined) gave TGFb inhibitor inconclusive and HepG2 viability 8.9µM.
For O=C(Nc1ccc(S(=O)(=O)Nc2ncccn2)cc1)C12CC3CC(CC(Cl)(C3)C1)C2 the results were ATXN2 expr inh inactive, TGFb inhibitor inactive, Nrf2 block inactive, A549 viability inactive, HepG2 viability inactive and ATXN viability inactive.
`CCc1ccc(C(O)c2ncc(-c3ccc(C)cc3)[nH]2)cc1` (centres undefined) gave ATXN2 expr inh inactive, TGFb inhibitor inactive, HepG2 viability inactive and ATXN viability inactive.
For COC(=O)c1c[nH]c2c1-c1cc(C(=O)OCc3ccccc3)n(S(=O)(=O)c3ccc(C)cc3)c1C(=O)C2=O the results were ATXN2 expr inh inconclusive, TGFb inhibitor 0.447µM, Nrf2 block 4.11µM, A549 viability 4.11µM, HepG2 viability 0.562µM and ATXN viability inconclusive.
CCOc1ccc(Cc2c(Cl)nc(SC)nc2N(C)C)cc1 was read as ATXN2 expr inh inactive, TGFb inhibitor inconclusive, Nrf2 block 13µM, A549 viability inactive, HepG2 viability inactive and ATXN viability inactive.
`Cc1ccccc1-n1ncc2c(SCC(=O)N3c4ccccc4CC3C)ncnc21` (centres undefined) gave ATXN2 expr inh inactive, TGFb inhibitor inactive, Nrf2 block inconclusive, A549 viability inactive, HepG2 viability inactive and ATXN viability inactive.
Screening CCOC(=O)N1CCc2c(sc(NCc3cccs3)c2C(=O)Nc2ccc(OC)cc2OC)C1 returned TGFb inhibitor 10µM, A549 viability inactive and HepG2 viability inactive.
Screening CCSc1nnc(NC(=O)C(CC)(C(F)(F)F)C(F)(F)F)s1 returned ATXN2 expr inh inactive, TGFb inhibitor inconclusive, Nrf2 block 15µM, A549 viability inconclusive, HepG2 viability inactive and ATXN viability inactive.
For CCOc1cccc(-c2c(C(=O)N/N=C/c3ccc(C)s3)nnn2-c2nonc2N)c1 the results were ATXN2 expr inh inactive, TGFb inhibitor inactive, Nrf2 block inactive, A549 viability inactive, HepG2 viability inactive and ATXN viability inactive.
For CCOC(=O)c1c(NC(=O)c2cc(-c3ccc(OC)cc3)on2)sc(C)c1C the results were ATXN2 expr inh inactive, TGFb inhibitor inactive, Nrf2 block inactive, A549 viability inactive, HepG2 viability inactive and ATXN viability inactive.
`CCCN(CCC)CCNC(=O)c1cc2c(-c3ccc(Cl)cc3)nn(C)c2s1` gave ATXN2 expr inh inconclusive, TGFb inhibitor inactive, Nrf2 block 23µM!, A549 viability 23µM, HepG2 viability inactive and ATXN viability inconclusive.
For Cc1ccc2nc(Cl)c3nnnn3c2c1 the results were ATXN2 expr inh inconclusive, TGFb inhibitor inconclusive, Nrf2 block inactive, A549 viability inconclusive, HepG2 viability 6.3µM and ATXN viability inconclusive.
For COc1ccc(C2SCC(=O)N2CCc2ccc(OC)c(OC)c2)cc1 (centres undefined) the results were ATXN2 expr inh inconclusive, TGFb inhibitor inactive, Nrf2 block 23.1µM, A549 viability inactive, HepG2 viability inactive and ATXN viability inactive.
Screening Cn1c(NCc2ccccc2)nc2c1c(=O)n(Cc1ccc(Br)cc1)c(=O)n2C returned ATXN2 expr inh inactive, TGFb inhibitor inactive, Nrf2 block 15µM, A549 viability inactive, HepG2 viability inactive and ATXN viability inactive.
